Measurements: paper PMC13541613, “GHT-SELEX demonstrates unexpectedly high intrinsic sequence specificity and complex DNA binding of many human transcription factors”

How the values were obtained:
[1] = target: ZNF721 full-length (Homo sapiens, UniProt Q8TF20-2 1-923); assay: HT-SELEX; 20 mM HEPES pH 7, 140 mM KCl, 5 mM NaCl, 1 mM K2HPO4, 2 mM MgSO4, 100 uM EGTA, ZnSO4, 0.1% Tween20; room temperature, 1 h; high values mean tight binding; conditions: protein: ivt; tags: eGFP (N-terminal); dsDNA, one strand shown
Chain of ZNF721 full-length (Q8TF20 other isoform, or with tags, fused parts or gaps): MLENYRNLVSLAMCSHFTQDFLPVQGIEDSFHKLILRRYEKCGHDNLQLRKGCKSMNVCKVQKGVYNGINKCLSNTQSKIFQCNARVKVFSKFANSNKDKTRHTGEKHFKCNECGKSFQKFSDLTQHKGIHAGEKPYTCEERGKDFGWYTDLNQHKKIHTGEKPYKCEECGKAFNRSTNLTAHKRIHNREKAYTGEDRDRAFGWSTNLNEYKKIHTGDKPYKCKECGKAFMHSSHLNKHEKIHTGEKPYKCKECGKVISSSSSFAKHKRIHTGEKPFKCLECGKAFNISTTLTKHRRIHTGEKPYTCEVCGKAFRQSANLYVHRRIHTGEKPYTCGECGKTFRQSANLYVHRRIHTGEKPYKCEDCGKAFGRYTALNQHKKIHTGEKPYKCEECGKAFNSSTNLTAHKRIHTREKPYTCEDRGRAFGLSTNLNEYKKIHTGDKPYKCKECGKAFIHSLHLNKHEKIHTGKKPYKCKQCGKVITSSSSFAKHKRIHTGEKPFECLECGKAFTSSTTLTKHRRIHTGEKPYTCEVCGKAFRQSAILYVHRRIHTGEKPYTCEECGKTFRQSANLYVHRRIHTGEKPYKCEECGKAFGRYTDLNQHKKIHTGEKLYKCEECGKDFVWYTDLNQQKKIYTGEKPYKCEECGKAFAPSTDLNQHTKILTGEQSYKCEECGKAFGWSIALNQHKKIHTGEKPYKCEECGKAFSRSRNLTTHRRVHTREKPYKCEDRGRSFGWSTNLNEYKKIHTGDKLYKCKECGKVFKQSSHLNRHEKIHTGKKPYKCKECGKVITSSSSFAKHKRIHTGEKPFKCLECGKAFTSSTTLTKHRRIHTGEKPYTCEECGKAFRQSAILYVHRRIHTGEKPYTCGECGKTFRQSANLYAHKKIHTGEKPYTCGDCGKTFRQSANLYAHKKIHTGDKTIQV
Outline: (§1)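 Full-length or DNA-binding-domain forms of a tagged transcription factor were produced in HEK293 lysate or cell-free extract and immobilised on beads. Incubation with a randomized 40-base DNA library ran for 1 h at room temperature in HEPES/KCl low-stringency buffer with Tween20, after which bound DNA was washed, heat-eluted, PCR-amplified over successive cycles and Illumina-sequenced. Binding strength is given as the relative k-mer count in selected reads, higher for tighter binding.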

[2] = target: ZNF721 DBD2 (Homo sapiens, UniProt Q8TF20-2 395-923); assay: as above; conditions: protein: ivt; tags: eGFP (N-terminal); dsDNA, one strand shown
Chain of ZNF721 DBD2 (Q8TF20 383-911): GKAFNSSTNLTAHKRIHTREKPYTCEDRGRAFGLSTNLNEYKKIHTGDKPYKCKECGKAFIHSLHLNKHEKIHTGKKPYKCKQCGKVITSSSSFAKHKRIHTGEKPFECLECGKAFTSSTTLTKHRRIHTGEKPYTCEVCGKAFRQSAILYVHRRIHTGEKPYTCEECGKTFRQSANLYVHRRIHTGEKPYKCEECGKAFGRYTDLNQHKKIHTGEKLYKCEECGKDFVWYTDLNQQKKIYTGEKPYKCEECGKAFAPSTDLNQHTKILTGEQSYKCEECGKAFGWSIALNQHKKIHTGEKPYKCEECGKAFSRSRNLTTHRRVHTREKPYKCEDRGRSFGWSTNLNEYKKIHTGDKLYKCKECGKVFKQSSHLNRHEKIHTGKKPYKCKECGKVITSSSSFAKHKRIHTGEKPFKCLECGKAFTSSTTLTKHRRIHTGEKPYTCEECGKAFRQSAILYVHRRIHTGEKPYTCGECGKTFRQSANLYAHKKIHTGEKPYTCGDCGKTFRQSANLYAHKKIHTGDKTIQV
Outline: as §1

Sequence | binding signal [1] [relative 10-mer count] | binding signal [2] [relative 10-mer count]
GAAAACAGCA | 0.299 | 0.388
AGAGTACCCA | 0.112 | 0.123
CAGGGTTGCC | 0.155 | 0.49
AAACAGCATT | 0.17 | 0.254
ACTGTTTTTC | 0.135 | 0.17
GAAACACTGC | 0.118 | 0.188
CAGTGTCTCC | 0.213 | 0.552
AAACAGTGTC | 0.116 | 0.209
AAACGAACAG | 0.126 | 0.0771
AAACAGGGTA | 0.175 | 0.22
CACTGTTTTC | 0.15 | 0.248
AAAACAGGGG | 0.112 | 0.145
AAAAAACAGT | 0.466 | 0.516
AACAGCGTAT | 0.225 | 0.366
AAAAAGCAGG | 0.195 | 0.172
AAAAACAGCA | 0.778 | 0.785
CAGCATGCCC | 0.121 | 0.244
CAAAAAACAG | 0.386 | 0.495
AAAGGAACAG | 0.113 | 0.0545
AAAACAGGGT | 0.391 | 0.506
AAACAGCATA | 0.56 | 0.657
CTGTTTTTTC | 0.357 | 0.365
ACAGCATACC | 0.516 | 0.692
AACAGCATCC | 0.117 | 0.1
CGAAAAACAG | 0.174 | 0.222

Sequence | binding signal [1] [relative 10-mer count] | binding signal [2] [relative 10-mer count]
AACAAAACAG | 0.206 | 0.223
AAACAGCAGT | 0.106 | 0.159
CCAAAAACAG | 0.108 | 0.144
AAAACAGCAC | 0.279 | 0.306
AAAAAACAGA | 0.261 | 0.219
AGAAAAACAG | 0.178 | 0.208
CAAAGCAGCA | 0.112 | 0.132
AAAACTAGCA | 0.127 | 0.173
AAAACAGCGC | 0.17 | 0.225
AAAACAGGAT | 0.12 | 0.133
AAACAGCGTT | 0.388 | 0.648
ACAGCGTATC | 0.232 | 0.371
AAACAGCACA | 0.11 | 0.109
ACAGTGTCTC | 0.106 | 0.236
CAGTGTTTCC | 0.252 | 0.641
ACAAAGCAGC | 0.189 | 0.238
AACAGCGTCT | 0.203 | 0.347
AAAAACAGTG | 0.406 | 0.517
AAGAAAACAG | 0.177 | 0.222
ACAGCGTCTC | 0.212 | 0.344
CCGAAAACAG | 0.111 | 0.217
AAACGCTGTT | 0.236 | 0.44
AAACAGCACT | 0.14 | 0.201
ACAGCGTTTC | 0.253 | 0.448
